Test results: the supplement of paper PMC7335073
In all, about 4,100 sequences were measured (“relative CpG methylation activity (normalised to average over all NNNCGNNN flanks)”: median about 0.94, highest 2% from about 1.9 on). The full list was thinned out, with the highest values kept by preference.

Target: DNMT3B catalytic domain (mouse) (UniProt O88509)
Experiment: relative CpG methylation activity (normalised to average over all NNNCGNNN flanks) (relative (1 = mean)); higher = more methylation of the central CpG
Details: system: in vitro, murine catalytic domain; CpG state: hemimethylated substrate pool; residues: 558-859
Protocol: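 Deep enzymology: a pool of dsDNA substrates with a central CpG flanked by 10 random nucleotides on each side was methylated by the murine DNMT3A or DNMT3B catalytic domain (0.8 mM SAM, 37 °C, 60 min). Methylation was then read out by hairpin ligation, bisulfite conversion and NGS. Values are the average methylation of each NNNCGNNN context (±3 flanks; the outer flanks are random and averaged over), normalised to the overall mean, so 1 = average activity.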

DNMT3B catalytic domain (mouse), sequence (O88509 558-859): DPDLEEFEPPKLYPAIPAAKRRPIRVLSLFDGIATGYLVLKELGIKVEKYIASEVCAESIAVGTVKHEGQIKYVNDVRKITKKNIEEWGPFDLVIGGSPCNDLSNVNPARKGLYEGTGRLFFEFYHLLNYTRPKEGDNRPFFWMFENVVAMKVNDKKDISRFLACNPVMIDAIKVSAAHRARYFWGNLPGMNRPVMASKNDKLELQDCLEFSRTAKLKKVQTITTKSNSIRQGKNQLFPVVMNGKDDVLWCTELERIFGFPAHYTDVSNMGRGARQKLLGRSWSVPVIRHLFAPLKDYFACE

Sequence | relative CpG methylation activity
CTGCGCTG | 0.95
CAACGAGT | 1.47
TATCGGAT | 1.18
ATACGGGA | 1.66
CGACGGCC | 1.46
GCACGAGC | 1.79
TACCGCTG | 0.389
CGGCGAAG | 0.694
TTACGAAT | 1.76
CTCCGAGT | 1.99
TTACGATG | 1.53
CCACGGGA | 1.42
ATTCGCGC | 0.947
TTTCGGCA | 1.69
TTCCGGGC | 1.7
TCTCGAGA | 1.96
CTACGACT | 1.92
CCCCGAGG | 1.5
AGACGGCG | 1.94
CTACGGGT | 1.94
CAACGAGC | 1.74
CCTCGAAT | 1.3

Sequence | relative CpG methylation activity
GACCGGGT | 1.03
GTCCGTAT | 0.661
TCTCGCGG | 0.647
TTACGTCT | 1.64
ATACGGTC | 1.68
CAGCGGTG | 0.603
CACCGCGT | 0.402
GTTCGTAC | 1.18
TTTCGATC | 1.95
TTTCGATA | 1.81
CCTCGAGT | 1.5
CAACGTCA | 1.15
TTACGATC | 2.01
GTTCGATC | 1.3
TACCGCGG | 0.374
CTACGGGG | 1.9
CAACGGCT | 1.92
TCACGAGT | 1.49
ATACGGGT | 1.73
TTCCGAGA | 1.6
CTCCGAGA | 1.73
TCCCGAGC | 2.01

Sequence | relative CpG methylation activity
GTACGGGC | 1.63
CCACGGCC | 1.7
GTGCGGGT | 1.3
TCTCGAGT | 1.45
AAACGGCC | 1.76
GTCCGGGC | 1.53
GTTCGGCA | 1.88
TTCCGAAG | 1.32
TCACGATA | 1.76
AGGCGATC | 1.05
CTACGGGA | 1.91
CCCCGAGA | 1.68
TGCCGGGG | 0.469
TCCCGCCG | 0.883
TTCCGATT | 1.75
GTACGGGA | 1.73
TTACGAGC | 2.09
AGTCGGTG | 0.863
CATCGCTA | 0.882
AAACGCGC | 1.46
GCTCGCCC | 0.844
